The values that follow come from PubChem BioAssay.

The subject of assay [1] is Plasmodium falciparum Sir2 (PF13_0152, Sir2A). The assay is described as follows: pfSir2 binders on small-molecule microarrays, primary screen, biochemical, small-molecule microarray, 635 nm fluorescence (AID 1098).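 Note: score merges spot fluorescence intensity with its signal-to-noise ratio.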 As to conditions: small-molecule microarray binding, fluorescence 635 nm; higher = more signal.
Assay [2] in a line: small-molecule microarray binders of probe aDKK1, primary screen, biochemical, biotinylated probe, 635/667 nm fluorescence (AID 1099).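 Note: score merges 667nm spot fluorescence with signal to noise across triplicate slides.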 As to conditions: higher = more signal.
Assay [3] in a line: small-molecule microarray binders of probe aCHRDL2, primary screen, biochemical, biotinylated probe, 635/667 nm fluorescence (AID 1100). As to conditions: higher = more signal.
Assay [4] in a line: splicing luciferase reporter signal modulators, primary screen, spliceosome inhibition project, cell-based, HEK293, splice +/- reporter (AID 1101).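 Note: HEK293 cells carrying a splicing-competent luciferase reporter gene; test concentration not given here.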 As to conditions: luminescence, 24 h, higher = more signal, called active from +8 up or from −8 down. (Reporter assays use an easily measured gene product as a stand-in for the process of interest.)
For assay [5], the target named is Fibroblast growth factor 10 (Homo sapiens) (UniProt O15520). The assay is described as follows: FGF10 binders on small-molecule microarrays, primary screen, biochemical, small-molecule microarray, 635 nm fluorescence (AID 1102). As to conditions: FGF10 binding, fluorescence 635 nm, higher = more signal.
Chain of Fibroblast growth factor 10 (Homo sapiens) (O15520 whole entry, looked up): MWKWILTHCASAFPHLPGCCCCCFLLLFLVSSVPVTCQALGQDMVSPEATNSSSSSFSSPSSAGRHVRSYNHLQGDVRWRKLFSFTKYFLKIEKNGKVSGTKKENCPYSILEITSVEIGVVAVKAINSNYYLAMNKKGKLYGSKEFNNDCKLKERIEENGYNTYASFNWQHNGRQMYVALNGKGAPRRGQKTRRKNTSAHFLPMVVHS
In assay [6] the test system is glycogen synthase kinase-3 (GSK3A per assay name; protocol says GSK3B). Briefly: GSK3 binders on small-molecule microarrays, primary screen, biochemical, small-molecule microarray, 635 nm fluorescence, GSK3A (AID 1103). Note: the record names both GSK3A and GSK3B. As to conditions: small-molecule microarray binding, fluorescence 635 nm; higher = more signal.
Assay [7] concerns the target Epidermal growth factor receptor (Homo sapiens) (UniProt P00533). The assay is described as follows: EGFR binders on small-molecule microarrays, primary screen, biochemical, small-molecule microarray, 635 nm fluorescence (AID 1104).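 Note: score merges 667 nm emission intensity with spot signal to noise over triplicate slides.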 As to conditions: EGFR binding, higher = more signal.
The target in assay [8] is Follistatin-related protein 3 (Homo sapiens) (UniProt O95633). Briefly: FSTL3 binders on small-molecule microarrays, primary screen, biochemical, small-molecule microarray, 635 nm fluorescence (AID 1105).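 Note: score merges emission near 667 nm and signal to noise per printed spot across three slides.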 As to conditions: FSTL3 binding, higher = more signal.
Chain of Follistatin-related protein 3 (Homo sapiens) (O95633 whole entry, looked up): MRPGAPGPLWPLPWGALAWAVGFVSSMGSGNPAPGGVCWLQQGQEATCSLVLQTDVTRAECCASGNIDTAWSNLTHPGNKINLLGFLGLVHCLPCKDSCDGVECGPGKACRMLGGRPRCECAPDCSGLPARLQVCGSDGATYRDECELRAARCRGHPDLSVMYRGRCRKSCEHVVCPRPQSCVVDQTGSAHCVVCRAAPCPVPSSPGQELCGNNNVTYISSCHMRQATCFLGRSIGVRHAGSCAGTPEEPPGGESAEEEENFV
For assay [9], the target named is Dickkopf-related protein 1 (Homo sapiens) (UniProt O94907). The assay is described as follows: DKK1 binders on small-molecule microarrays, primary screen, biochemical, small-molecule microarray, 635 nm fluorescence scan (AID 1106).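 Note: score merges emission near 667 nm with signal to noise over three replicate slides.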 As to conditions: DKK1 binding, higher = more signal.
Chain of Dickkopf-related protein 1 (Homo sapiens) (O94907 whole entry, looked up): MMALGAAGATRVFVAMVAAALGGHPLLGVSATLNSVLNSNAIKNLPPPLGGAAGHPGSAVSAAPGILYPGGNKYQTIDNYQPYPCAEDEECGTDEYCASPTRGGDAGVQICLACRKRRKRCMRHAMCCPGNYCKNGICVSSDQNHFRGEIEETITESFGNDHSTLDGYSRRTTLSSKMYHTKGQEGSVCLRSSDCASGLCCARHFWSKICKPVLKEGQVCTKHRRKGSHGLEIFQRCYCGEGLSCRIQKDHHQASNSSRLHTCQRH
Assay [10] relates to Inhibin beta A chain (activin A). The assay is described as follows: INHBA (activin A) binders on microarrays, primary screen, biochemical, small-molecule microarray, 635 nm fluorescence scan (AID 1107).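 Note: mouse activin A protein probed at 4.33 µg/mL on printed slides; score merges bound-protein fluorescence near 667 nm with spot signal-to-noise.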 As to conditions: small-molecule microarray binding, higher = more signal.
Assay [11] concerns Human papillomavirus type 1a protein E7 (residues 44-93). Briefly: HPV1a E7 fragment binders on microarrays, primary screen, biochemical, small-molecule microarray, residues 44-93, 635 nm fluorescence (AID 1108).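 Note: E7 fragment applied at 1 µg/mL in TBST for 1 h at 4 C; score combines spot fluorescence with its signal to noise ratio.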 As to conditions: small-molecule microarray binding, fluorescence 635 nm; higher = more signal.
The nature of assay [12]: modulators of HCV replicon luciferase signal, primary screen, HCV replication inhibitor project, Huh7 cells, luciferase reporter (AID 1109).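 Note: huh7 hepatoma cells harbouring a luciferase neomycin HCV replicon reporter; luciferase luminescence as measure of HCV replicon replication; test concentration not given here.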 As to conditions: 48 h, higher = more signal. In general terms: A replicon is a self-replicating genome or part of one, used to study replication in cells.
Assay [13] concerns the target Left-right determination factor 2 (Homo sapiens) (UniProt O00292). Briefly: LEFTY2 binders on small-molecule microarrays, primary screen, biochemical, small-molecule microarray, 635 nm fluorescence scan (AID 1110). As to conditions: LEFTY2 binding, higher = more signal.
For assay [14], the target named is Calmodulin-1 (Homo sapiens) (UniProt P0DP23). Briefly: CALM1 binders on microarrays, EGTA buffer, profiling panel, biochemical, small-molecule microarray, Cy5-labelled CALM1 (AID 1111).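 Note: labelled calmodulin applied in Tris saline Tween buffer holding calcium plus EGTA and DTT.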 As to conditions: Cy5-CALM1 binding fluorescence, higher = more signal.
The target is the same in assay [15]. The assay is described as follows: calcium-bound CALM1 binders on microarrays, profiling panel, artefact control for SMM control-protein annotation, biochemical, small-molecule microarray, Cy5-labelled CALM1, plus calcium (AID 1112).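 Note: score merges spot fluorescence with signal to noise from triplicate slides.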 As to conditions: Cy5-CALM1 binding fluorescence, higher = more signal.
Assay [16] can be described thus: small-molecule microarray binders of probe aWnt5a, primary screen, biochemical, biotinylated probe, 635/667 nm fluorescence (AID 1113).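 Note: score merges 667 nm fluorescence intensity with signal-to-noise per printed feature.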 As to conditions: higher = more signal.
A short description of assay [17]: small-molecule microarray binders of probe aShh, primary screen, biochemical, biotinylated probe, 635/667 nm fluorescence (AID 1114).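 Note: probe is biotin-labelled aShh protein from a stem cell growth factor screen; measures binding of labelled protein to compounds printed on the slide; score merges feature fluorescence at 667 nm with signal-to-noise.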 As to conditions: higher = more signal.
Assay [18] in a line: small-molecule microarray binders of probe aNog, primary screen, biochemical, biotinylated probe, 635/667 nm fluorescence (AID 1115).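 Note: probe is biotinylated aNog protein used at 0.15 µg/mL for 1 h at 4 C; z-score combines 667 nm fluorescence of each spot with its signal to noise.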 As to conditions: higher = more signal.
The target of assay [19] is Torsin-1A-interacting protein 1 (Homo sapiens) (UniProt Q5JTV8). Briefly: LAP1 binders from COS7 cell lysate, primary screen, small-molecule microarray, 635/667 nm fluorescence (AID 1116). As to conditions: COS7-hLAP1 lysate binding, 635 nm fluorescence, higher = more signal.
Chain of Torsin-1A-interacting protein 1 (Homo sapiens) (Q5JTV8 whole entry, looked up): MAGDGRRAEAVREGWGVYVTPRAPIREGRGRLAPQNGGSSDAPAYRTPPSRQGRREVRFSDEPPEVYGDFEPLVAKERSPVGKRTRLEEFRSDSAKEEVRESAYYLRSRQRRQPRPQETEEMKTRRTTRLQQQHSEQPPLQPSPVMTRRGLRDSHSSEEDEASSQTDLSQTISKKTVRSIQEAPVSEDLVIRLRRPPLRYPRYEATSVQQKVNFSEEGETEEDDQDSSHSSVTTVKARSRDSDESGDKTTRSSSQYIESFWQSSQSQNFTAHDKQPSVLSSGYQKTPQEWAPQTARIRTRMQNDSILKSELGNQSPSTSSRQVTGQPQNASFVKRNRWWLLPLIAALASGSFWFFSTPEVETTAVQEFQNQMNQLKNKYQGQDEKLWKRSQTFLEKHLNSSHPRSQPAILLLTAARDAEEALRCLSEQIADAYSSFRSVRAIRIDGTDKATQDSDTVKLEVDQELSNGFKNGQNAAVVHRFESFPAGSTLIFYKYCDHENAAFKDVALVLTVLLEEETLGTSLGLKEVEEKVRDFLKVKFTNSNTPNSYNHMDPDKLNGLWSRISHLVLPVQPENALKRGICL
In assay [20] the target is Alpha-bungarotoxin (Bungarus multicinctus) (UniProt P60615). The assay is described as follows: alpha-bungarotoxin binders on microarray, profiling panel, artefact control for SMM control protein annotation, biochemical, small-molecule microarray, Alexa647 label, 635/667 nm fluorescence (AID 1117). As to conditions: alpha-BTX-A647 binding fluorescence, higher = more signal.
Chain of Alpha-bungarotoxin (Bungarus multicinctus) (P60615 whole entry, looked up): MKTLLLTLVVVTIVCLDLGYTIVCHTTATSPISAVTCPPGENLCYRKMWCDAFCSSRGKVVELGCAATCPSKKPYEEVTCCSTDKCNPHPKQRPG

Activity calls are given as the source filed them.

Chain of Left-right determination factor 2 (Homo sapiens) (O00292 whole entry, looked up): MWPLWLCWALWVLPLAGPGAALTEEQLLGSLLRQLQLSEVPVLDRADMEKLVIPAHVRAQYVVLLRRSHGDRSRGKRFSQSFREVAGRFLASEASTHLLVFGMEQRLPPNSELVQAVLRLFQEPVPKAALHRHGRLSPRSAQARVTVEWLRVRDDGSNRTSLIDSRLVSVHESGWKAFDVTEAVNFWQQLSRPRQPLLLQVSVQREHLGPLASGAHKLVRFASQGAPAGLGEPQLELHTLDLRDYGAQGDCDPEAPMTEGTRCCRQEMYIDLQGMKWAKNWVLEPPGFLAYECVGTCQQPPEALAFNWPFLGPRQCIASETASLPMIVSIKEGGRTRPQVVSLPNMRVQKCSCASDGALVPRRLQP
Chain of Epidermal growth factor receptor (Homo sapiens) (P00533 whole entry, looked up): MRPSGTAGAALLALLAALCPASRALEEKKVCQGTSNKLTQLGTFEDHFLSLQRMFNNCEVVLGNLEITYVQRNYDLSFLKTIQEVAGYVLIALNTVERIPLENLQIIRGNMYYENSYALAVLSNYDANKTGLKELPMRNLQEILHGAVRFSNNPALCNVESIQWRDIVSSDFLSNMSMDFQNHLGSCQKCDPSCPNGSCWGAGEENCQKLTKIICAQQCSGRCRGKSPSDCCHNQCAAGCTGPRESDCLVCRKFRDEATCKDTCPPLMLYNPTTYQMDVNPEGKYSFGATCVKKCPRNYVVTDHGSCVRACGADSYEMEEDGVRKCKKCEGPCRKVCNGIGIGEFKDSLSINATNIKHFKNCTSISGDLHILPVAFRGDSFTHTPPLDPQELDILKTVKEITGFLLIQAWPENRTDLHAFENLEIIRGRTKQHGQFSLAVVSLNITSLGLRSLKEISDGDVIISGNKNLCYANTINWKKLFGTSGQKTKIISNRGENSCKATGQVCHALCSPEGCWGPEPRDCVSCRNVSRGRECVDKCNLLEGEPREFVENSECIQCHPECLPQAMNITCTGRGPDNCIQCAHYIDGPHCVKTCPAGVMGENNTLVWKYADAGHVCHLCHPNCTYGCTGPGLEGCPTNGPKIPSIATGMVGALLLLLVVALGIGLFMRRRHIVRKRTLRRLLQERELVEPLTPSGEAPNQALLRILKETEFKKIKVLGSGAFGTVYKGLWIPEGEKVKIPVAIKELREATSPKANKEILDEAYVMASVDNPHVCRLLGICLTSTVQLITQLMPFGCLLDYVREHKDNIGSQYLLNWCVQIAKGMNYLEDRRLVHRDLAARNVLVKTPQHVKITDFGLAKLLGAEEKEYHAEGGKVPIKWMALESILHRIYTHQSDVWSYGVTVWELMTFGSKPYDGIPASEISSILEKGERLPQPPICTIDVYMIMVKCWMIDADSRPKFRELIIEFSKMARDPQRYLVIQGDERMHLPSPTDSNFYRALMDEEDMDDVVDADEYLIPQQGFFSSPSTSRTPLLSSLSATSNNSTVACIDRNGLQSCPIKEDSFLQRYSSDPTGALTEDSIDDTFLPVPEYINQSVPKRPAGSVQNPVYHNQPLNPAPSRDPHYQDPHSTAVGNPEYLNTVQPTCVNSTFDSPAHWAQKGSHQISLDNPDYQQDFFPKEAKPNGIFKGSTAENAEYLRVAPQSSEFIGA

In the case of `[N-]=[N+]=NCc1ccccc1[C@@H]1OC(c2ccc(OCCCO)cc2)=N[C@]1(Cc1ccccc1N=[N+]=[N-])C(=O)NCc1ccccc1`, the composite z-score in assay [1] amounted to 0.919; in [2], 0.0108; in [3], 0.316; in [5], 0.691; in assay [6], 1.25; in [7], 0.351. The composite z-score worked out at 0.667 in assay [8]; 0.0688 in assay [9]; 1.28 in [10]; 1.33 in [11]; 0.374 in assay [13]; 1.34 in [14]. For the same molecule, the composite z-score was 0.12 in assay [15]; -0.138 in assay [16]; -0.221 in assay [17]; -0.447 in assay [18]; 1.4 in assay [19]; 0.158 in assay [20]. For the same molecule, the z-score in assay [4] was -0.856 (inactive); in [12] it was -1.64.

Turning to `COC(=O)c1ccc(C(O)C2C=CC3C(=O)N(c4ccccc4)C(=O)C3N2Nc2ccc(C#N)cc2)o1` (stereo not given), the composite z-score in assay [1] stood at 0.969; in assay [2] it was 0.51; in assay [3], 0.669; in [5] it was 0.989; in assay [6], 0.137; in assay [7], 0.219. The composite z-score in assay [8] was 0.311; in assay [9] it was -0.0752; in assay [10], 0.961; in assay [11] it was 1.18; in [13] it was 0.196; in [14], -0.118. Also, the composite z-score in [15] was -0.637; in [16] it was 0.0136; in assay [17], 0.582; in assay [18], 0.363; in [19], 0.681; in assay [20] it was -0.187. The z-score in assay [4] was 1.28 (inactive); in [12], -0.133.

For `Cc1ccc(F)cc1S(=O)(=O)N[C@@H]1CCN(Cc2ccc(-c3ccccc3)cc2)C1`, the composite z-score was 0.293 in [1]; -0.188 in [2]; -0.318 in [3]; 0.927 in assay [5]; 0.205 in [6]; 0.156 in assay [7]. The composite z-score in assay [8] was 0.239; in assay [9], 0.138; in [10], 0.42; in assay [11], 0.504; in [13], 0.473; in assay [14] it was -0.452. For the same molecule, the composite z-score in [15] was -0.578; in assay [16], -0.129; in assay [17], -0.0011; in [18], -0.316; in assay [19], 0.668; in assay [20], 0.116. Besides, the z-score in [4] is 1.18 (inactive); in assay [12], -4.36.

`CC(C)CNC(=O)[C@@H]1c2ccccc2C(=O)N(Cc2cc(C(F)(F)F)cc(C(F)(F)F)c2)[C@H]1c1ccc(CO)cc1`: the composite z-score is -0.46 in [1]; 0.416 in assay [2]; 0.822 in assay [3]; -0.633 in [5]; -1.32 in [6]; -0.88 in assay [7]. For the same molecule, the composite z-score in assay [8] was -0.736; in [9] it was -0.439; in [10] it was -0.575; in [11], -0.337; in assay [13] it was -0.488; in assay [14], -0.128. The composite z-score is 0.401 in [15]; 0.0437 in assay [16]; -0.155 in [17]; -0.247 in assay [18]; -0.0708 in assay [19]; -0.141 in [20]. In addition, the z-score in assay [4] was -0.827 (inactive); in [12], -0.195.

Regarding `Cc1cc(C)cc(N2C(=O)CS(=O)(=O)C2c2cccc([N+](=O)[O-])c2)c1` (stereo not given), the composite z-score in assay [1] was found to be 0.195; in assay [2], 0.734; in [3] it was 0.788; in assay [5], 0.612; in [6], 0.124; in assay [7], 0.518. For the same molecule, the composite z-score in assay [8] is 0.366; in [9], 0.122; in assay [10] it was 0.826; in [11] it was -0.489; in assay [13] it was 0.39; in [14], 1.47. Besides, the composite z-score is 0.395 in assay [15]; -0.15 in [16]; 0.108 in assay [17]; 0.549 in [18]; 1.23 in [19]; 1.25 in [20]. In addition, the z-score in assay [4] is -0.352 (inactive); in assay [12] it was -0.0865.
